Hit rate of the full screen: of about 220,000 compounds, about 830 (0.38%) were called active. The list is a sample of the results. Measured potencies and affinities stand elsewhere. A number with no mark means an inactive call.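 Rule for the calls: active = compound inhibiting the enzyme by more than half at any dose during confirmatory dose-response retesting; inconclusive = strong single-dose inhibitors picked by rank but not retested; inactive = the rest.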

Among the data in PubChem BioAssay AID1619 (SRMLSC, 2009) are inhibition values, retold here.

The assay deals with Leucine aminopeptidase (Plasmodium falciparum (isolate 3D7)) (UniProt Q8IL11). In words: P. falciparum M17LAP inhibitors, primary screen, biochemical, fluorogenic H-Leu-NHMec substrate, 1536-well (AID 1619).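 Note: plate controls were full reaction with DMSO carrier for no effect and no enzyme background for full effect.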 As to conditions: recombinant M17LAP, H-Leu-NHMec fluorogenic kinetic assay; at 30 µM; stronger effect = higher value.
Chain of Leucine aminopeptidase (Plasmodium falciparum (isolate 3D7)) (Q8IL11 whole entry, looked up): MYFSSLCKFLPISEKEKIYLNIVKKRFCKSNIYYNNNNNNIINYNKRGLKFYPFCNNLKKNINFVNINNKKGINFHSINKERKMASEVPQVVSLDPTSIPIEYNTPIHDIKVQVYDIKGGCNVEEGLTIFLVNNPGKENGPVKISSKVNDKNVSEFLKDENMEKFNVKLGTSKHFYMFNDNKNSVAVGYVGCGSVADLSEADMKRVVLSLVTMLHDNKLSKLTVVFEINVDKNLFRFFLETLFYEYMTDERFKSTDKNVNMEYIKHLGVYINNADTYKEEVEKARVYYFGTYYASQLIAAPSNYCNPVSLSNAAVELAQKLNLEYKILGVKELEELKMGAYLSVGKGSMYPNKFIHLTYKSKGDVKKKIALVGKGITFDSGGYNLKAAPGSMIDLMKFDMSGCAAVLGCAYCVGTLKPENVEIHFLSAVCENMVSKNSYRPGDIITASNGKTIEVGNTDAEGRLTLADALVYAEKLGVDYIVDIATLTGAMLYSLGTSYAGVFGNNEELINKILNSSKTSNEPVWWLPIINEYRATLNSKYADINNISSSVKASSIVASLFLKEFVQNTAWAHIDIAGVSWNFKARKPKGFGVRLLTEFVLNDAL
Take `O=c1cc2c(=O)oc3cc(O)c(O)oc3c2c(O)c1O`: the inhibition (as a rule, the relative decrease from the control value, in per cent) is 33%.

Turning to `Cc1c(Br)c(=O)oc2c(Br)c(O)c(O)cc12`, the inhibition is 45.5%. The same measure for `Cc1ccc(C)c(NC(=O)CSc2nnc(-c3ccco3)o2)c1`: 1.4%; for `Cc1cccc(Nc2nnc(SC/C(O)=C(\C#N)c3nc4ccccc4[nH]3)s2)c1C`: -9.64%; for `Cc1cccc(Nc2nnc(SC/C(O)=C(\C#N)c3nc4ccccc4[nH]3)s2)c1`: 19.5%. As for `COc1ccc(S(=O)(=O)N2CCOC2CNC(=O)C(=O)NCc2cccnc2)cc1C` (stereo not given), the inhibition was 10.8%. The same measure for `CCn1c(=S)[nH]c2c(c1=O)C(C)(C)Cc1ccccc1-2`: -1.93%; for `CN(C)Cc1nc2c(c(=O)[nH]1)C(C)(C)Cc1ccccc1-2`: -7.27%. On to `Cc1ccc(S(=O)(=O)c2nc(C)c3c(n2)CCC3)cc1`, for which the inhibition was -1.17%.

Take `CCOC(=O)c1cnc(SCC(=O)Nc2cc(C(F)(F)F)ccc2N2CCOCC2)nc1N`: the inhibition was -15.2%. For `CC(=O)/C(C#N)=C1\NC(=O)C(Cc2ccccc2C)S1` (stereo not given), the inhibition was 23.4%.

For `CC(=O)/C(C#N)=C1\NC(=O)C(Cc2cc(Cl)ccc2Cl)S1` (stereo not given), the inhibition is 45.6%. As to `COCCCn1c(SCc2cc(=O)[nH]c3ccccc23)nnc1-c1ccco1`, the inhibition is -2.38%.

Take `COCCSc1nnc(NC(=O)C2CC(=O)N(c3ccc(C)cc3)C2)s1` (stereo not given): the inhibition is 1.69%. Regarding `CC(=O)Nc1ccc(S(=O)(=O)Oc2cccc(N3C(=O)C4CC=CCC4C3=O)c2)cc1` (stereo not given), the inhibition was 15.9%. The same measure for `O=C1C2CC=CCC2C(=O)N1c1cccc(OS(=O)(=O)c2ccc3ccccc3c2)c1` (stereo not given): 6.42%; for `CCOc1ccc(NC(=S)NNC(=S)Nc2cccc(C(F)(F)F)c2)cc1`: -5.94%. To `O=C(NCc1ccco1)c1cc(-c2ccccn2)nc2ccccc12` belongs 6.45%; to `COc1ccc(NC(=S)NNc2ccc([N+](=O)[O-])cc2S(=O)(=O)Nc2ccc(C)cc2C)cc1`, 4.17%. As to `COc1ccc(NC(=O)c2ccccc2NS(=O)(=O)c2ccc(C)cc2)c([N+](=O)[O-])c1`, the inhibition is 2.55%.

Regarding `Cc1ccc(S(=O)(=O)Nc2ccccc2C(=O)OC(C)C(=O)Nc2ccc3ccccc3c2)cc1[N+](=O)[O-]` (stereo not given), the inhibition is -9.25%.

Take `O=C(O)c1ccccc1Nc1ccc(OC(F)F)cc1`: the inhibition was 18.9%. Turning to `Cc1ccc(NC(=O)C(C)[n+]2ccccc2)cc1[N+](=O)[O-]` (stereo not given), the inhibition is -17.4%. Regarding `CCOC(=O)c1nn(-c2ccc(Br)cc2)cc1C(=O)c1cccc2ccccc12`, the inhibition is 2.03%. With `O=c1c(Cl)c(NCc2ccccc2)cnn1C12CC3CC(CC(C3)C1)C2`, the inhibition was -15.7%. For the compound `O=C(O)CC12CC3CC(C1)CC(n1ncc(NCc4ccccc4Cl)c(Cl)c1=O)(C3)C2`, the inhibition was 23.6%. Take `O=c1c(Cl)c(NCc2ccc(F)cc2Cl)cnn1C12CC3CC(CC(C3)C1)C2`: the inhibition is -15.2%. In the case of `O=C(O)CC12CC3CC(C1)CC(n1ncc(NCc4ccccc4)c(Cl)c1=O)(C3)C2`, the inhibition is 8.41%. With `O=C(O)Cc1ccc(Nc2cnn(C34CC5CC(CC(CC(=O)O)(C5)C3)C4)c(=O)c2Cl)cc1`, the inhibition is 23.1%. `O=C(O)CC12CC3CC(C1)CC(n1ncc(NCc4ccco4)c(Cl)c1=O)(C3)C2`: the inhibition was 7.19%.

As for `O=c1c(Cl)c(NCc2ccc(F)cc2)cnn1C12CC3CC(CC(C3)C1)C2`, the inhibition is 18.3%.

As to `O=C(O)C12CC3CC(C1)CC(n1ncc(NCc4ccco4)c(Cl)c1=O)(C3)C2`, the inhibition was 1.68%. Regarding `COc1ccccc1N1CCN(C(=O)COc2ccc(Cl)cc2Br)CC1`, the inhibition is 1.89%. For `CCOC(=O)C1CCN(C(=O)Nc2ccc(OC(F)(F)F)cc2)CC1`, the inhibition is 7.03%. As for `O=C(c1cc2cccc([N+](=O)[O-])c2oc1=O)N1CCOCC1`, the inhibition was 14.7%. As for `CCOC(=O)c1c(C)[nH]c(C)c1C(=O)COC(=O)/C=C/c1cccc(C(F)(F)F)c1`, the inhibition is -1.01%. Take `Cc1cc(C)c(OC2(c3ccccc3)OC(=O)c3ccccc32)c(C)c1` (stereo not given): the inhibition was -10.6%. Regarding `Cc1ccccc1/C=N/N=C1/NC(=O)CCS1`, the inhibition is 23.8%. To `CN1CCC(=NNC(=O)C(=O)Nc2ccc(F)cc2)CC1` belongs 13.2%; to `COc1cccc(CNC(=O)CCNS(=O)(=O)c2cccc3nsnc23)c1`, -1.94%; to `Cn1cccc1Cc1nnc(SCC(=O)N2CCc3ccccc32)n1CCc1ccccc1`, 36.6%. Turning to `O=C(N/N=C/c1ccccc1C(=O)O)c1cc(-c2ccc3c4c(cccc24)CC3)n[nH]1`, the inhibition was 91.8%. To `O=C(N/N=C/c1cccc([N+](=O)[O-])c1)c1cc(-c2ccc3c4c(cccc24)CC3)n[nH]1` belongs -2.54%; to `CC(C)=CC(=O)Nc1ccc(OCc2ccccc2)cc1`, 2.98%. Regarding `O=C(NCC1CCCO1)/C(=C\c1cccc([N+](=O)[O-])c1)NC(=O)c1ccccc1` (stereo not given), the inhibition is -4.67%. Consider `O=C(O)Cn1c(=O)cnc2ccccc21`, for which the inhibition was -13.7%.

In the case of `CC(C)C1N=C2c3ccccc3N=C(SCC(=O)NCCc3ccc(S(N)(=O)=O)cc3)N2C1=O` (stereo not given), the inhibition is -29.1%. For `CC(C)C1N=C2c3ccccc3N=C(SCC#N)N2C1=O` (stereo not given), the inhibition was -5.52%. In the case of `CNC(=O)c1c2c(nc3ccc(Br)cc13)CCCC2`, the inhibition was -4.18%. On to `O=C(CSc1nc2ccccc2c(=O)n1-c1ccc(F)cc1)Nc1ccc2c(c1)CCC2`, for which the inhibition was 13.5%.

For the compound `COc1ccc(-n2c(SCC(=O)Nc3cccc4ccccc34)nc(O)cc2=O)cc1`, the inhibition was -2.11%.

In the case of `Cc1ccc(-n2c(SCC(=O)Nc3ccc4c5c(cccc35)CC4)nc(O)c(C)c2=O)cc1`, the inhibition was 39%. Take `Cc1ccc(-n2c(SCC(=O)Nc3ccc4c5c(cccc35)CC4)nc(O)cc2=O)cc1`: the inhibition is 26.7%. The same measure for `Cc1cccc(OCC(=O)Nc2ccc3c4c(cccc24)CC3)c1C`: 6.88%; for `Cc1nnc(SCC(=O)Nc2ccc3c4c(cccc24)CC3)n1C`: 0.6%; for `Cc1ccccc1Cn1nc(C)c(NC(=O)C2c3ccccc3Oc3ccccc32)c1C`: -14%. Turning to `CCN(CC)C(=O)c1ccc(-c2nnc(OC)c3ccccc23)cc1`, the inhibition is -4.54%. As for `COC(=O)c1c(-c2cccs2)csc1NC(=O)c1cccnc1`, the inhibition was 15.9%. In the case of `CCCn1c(SCC(=O)N2c3ccccc3Sc3ccccc32)nc2ccccc21`, the inhibition was -2.24%. `CC1CCCCN1Cc1c(C#N)c2ccccc2n1C` (stereo not given): the inhibition is -2.84%. For the compound `Cc1c(Cl)c(C(F)F)nn1CC(=O)NC1C(=O)N2C(C(=O)O)=C(CSc3nnnn3C)CSC12` (stereo not given), the inhibition is 11.3%. Consider `Cc1nnc(SCC2=C(C(=O)O)N3C(=O)C(NC(=O)Cn4nc(C(F)F)cc4C)C3SC2)s1` (stereo not given), for which the inhibition was 47.7%.

As to `O=C(Nc1ccc(Oc2cccc3ccccc23)cc1)c1ccco1`, the inhibition was -4.51%.

`CCN1C(=O)CC(N2CCN(c3ccc(C(=O)c4ccncc4)cc3)CC2)C1=O` (stereo not given): the inhibition was 31.2%. As to `CC(=O)NC(C(=O)OCC(=O)N(c1ccccc1)c1ccccc1)C(C)C` (stereo not given), the inhibition was 0.51%. Consider `Cc1cc(N2CCCC2)ccc1/C=C1\NC(=S)N(C)C1=O`, for which the inhibition was -1.37%. In the case of `Cc1cc(N2CCCC2)ccc1/C=C1/C(=O)N(C)C(=S)N1C`, the inhibition was 1.26%.

As for `COc1cc2c(cc1OC)C(C(=O)N1CCCCC1)C(c1ccccc1F)N(C)C2=O` (stereo not given), the inhibition was 2.89%. For the compound `S=c1cnc2ccccc2[nH]1`, the inhibition was 6.02%. With `N#CCCn1cc(C(=O)N2CCCCC2)c(-c2cccc([N+](=O)[O-])c2)n1`, the inhibition was 4.89%. With `CC1(C)CC(=O)C(C(C2=C(O)CC(C)(C)CC2=O)c2ccc(Cl)c([N+](=O)[O-])c2)C(=O)C1` (stereo not given), the inhibition is 7.5%. To `CN(C)/C=N/c1sc2c(c1C#N)CCCCC2` belongs 5.07%.

As for `CN(C)/C=N/c1sc2c(c1C#N)CCCC2`, the inhibition was 0.79%. As for `COc1cc(CNC2CCCC2)cc(Cl)c1OCc1ccccc1F`, the inhibition was -3.97%. For `CC(NC(=O)c1ccc(Br)cc1)c1ccccc1` (stereo not given), the inhibition was 12.4%. In the case of `Cc1nc(-c2cccc(Cl)c2)n[nH]1`, the inhibition was -5.31%. As for `CCn1c(-c2cccc(Cl)c2)n[nH]c1=S`, the inhibition was 6.53%. `COC(=O)CN1C(=O)C(O)(CC(=O)c2ccc(Cl)cc2)c2ccccc21` (stereo not given): the inhibition was 12.1%. Turning to `C/C(=N/NC(=O)CSCc1ccc(Cl)cc1)c1cccc(NC(=O)c2ccccc2)c1`, the inhibition is -0.71%. Turning to `CN(C)C(=S)Nc1cccc(-c2n[nH]c(=S)o2)c1`, the inhibition is 4%.

As to `O=C(CN1C(=O)CSc2ccccc21)Nc1ccc2c(c1)OCCO2`, the inhibition is 12.7%. The same measure for `CC1CC(=O)N(CC(=O)NCc2ccc3c(c2)OCO3)c2ccccc2S1` (stereo not given): 24%; for `CC1CC(=O)N(CC(=O)Nc2ccc3c(c2)OCCO3)c2ccccc2S1` (stereo not given): 51.7%; for `O=C(CN1C(=O)c2cccc3cccc1c23)Nc1ccc2c(c1)OCO2`: 31.3%.

Take `O=C(CN1C(=O)CCSc2ccccc21)Nc1ccc2c(c1)OCO2`: the inhibition was 48.6%.

Consider `O=C(CCN1C(=O)c2ccccc2C1=O)Nc1ccc2c(c1)OCCO2`, for which the inhibition was 10.7%.

`O=C(CCCNS(=O)(=O)c1cccs1)N1CCc2ccccc2C1`: the inhibition was -15.3%. `COc1ccccc1C(=O)N(NC(=O)Oc1ccccc1)C(C)(C)C`: the inhibition is -4.52%. As to `COc1cc(/C=N/NC(=O)c2nonc2N)cc(OC)c1OC`, the inhibition was 12.6%. The same measure for `S=C(Nc1ccccc1)N(CCN1CCOCC1)Cc1cccc(Cl)c1`: 3.82%.
